In PubChem BioAssay:
Values joined by “and” are separate entries in the source; they are usually repeats but may differ in a detail not shown here. Equal entries are not always repeated. Inconclusive results are not listed. Active and inactive are the calls of the source.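 The calls were made as follows, unless noted: active = response below a set limit, under 55% cells CD8-positive and vesicle-bound, and CD8 cells' 90th-percentile brightness under 279; inactive = the rest.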

Key:
[1] = yeast TOR pathway RPL19A-GFP modulators, primary screen, cell-based, S. cerevisiae, multiplex flow cytometry (AID 1862; in the data active = percent of DMSO control GFP below about 86%;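 also: lower values mimic rapamycin by blocking the RPL19A rise seen in DMSO cells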); conditions: S. cerevisiae RPL19A-GFP strain, flow cytometry fluorescence, 3 h; at 10 µM; stronger effect = lower value
[2] = modulators of MEP2-GFP levels in yeast, primary screen, S. cerevisiae, multiplex flow cytometry (AID 1867;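 active = GFP response, as percent of the DMSO control, above the screen-wide mean plus 3 SD, about 139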;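 also: median GFP channel fluorescence of barcode-gated MEP2-GFP cells measured by flow cytometry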); conditions: S. cerevisiae MEP2-GFP strain, 3 h, at 10 µM, stronger effect = higher value, 100% means same as DMSO wells
[3] = modulators of CIT2-GFP expression in yeast, primary screen, S. cerevisiae, GFP fusion, multiplex flow cytometry (AID 1870;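 active = percent response above a set limit, the screen-wide mean plus 3 SD, cut at about 130% in these data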;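 also: barcoded CIT2-GFP strain pooled with four other GFP strains with rapamycin as positive control; median GFP fluorescence per well over plate mean of DMSO wells so 100% = DMSO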); conditions: 3 h, at 10 µM, stronger effect = higher value
[4] = modulators of LAP4-GFP expression in yeast, primary screen, S. cerevisiae, multiplex flow cytometry (AID 1873;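 active = GFP signal, as percent of the solvent control, above the screen mean plus 3 SD, about 149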); conditions: 3 h, at 10 µM, stronger effect = higher value
[5] = modulators of AGP1-GFP expression in yeast TOR pathway, primary screen, cell-based, multiplex flow cytometry, S. cerevisiae (AID 1887;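 active = GFP signal above the screen-wide mean plus 3 SD, that is over about 124.5% of the solvent control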;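 also: AGP1-GFP fusion strain of S. cerevisiae within a five-strain barcoded multiplex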); conditions: 3 h, at 10 µM, stronger effect = higher value
[6] = inhibitors of CD8+ T cell-vesicle binding, pilot screen, LFA-1/ICAM-1 modulator project, MLPCN validation set, flow cytometry (AID 2523); conditions: 2C mouse CD8+ T cells, at 7 µM, stronger effect = lower value; double positive events: measured here: CD8+/vesicle+ event percentage;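 as to vesicle binding response: mean PE anti-B7-1 fluorescence of CD8+ cells relative to row control; 100% = QL9-loaded vesicles with DMSO vehicle in the same plate row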
[7] = target: Integrin beta-1 (Homo sapiens) + Integrin alpha-4 (Homo sapiens) (UniProt P13612+P05556); assay: inhibition of HUTS-21 binding to VLA-4, pilot screen, VLA-4 allosteric modulator project, U937 cells, HUTS-21 mAb, flow cytometry, validation set (AID 2674;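 active = inhibition above 50%, about 3 SD of the validation set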;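 also: antibody binding induced by the VLA-4 ligand LDV present at three times its Kd; 0% = LDV ligand with antibody and no compound and 100% = antibody without LDV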); conditions: HUTS-21 LIBS mAb binding, at 6.7 µM, stronger effect = higher value, binding induced by LDV ligand
Integrin beta-1 (Homo sapiens) + Integrin alpha-4 (Homo sapiens), sequence (P05556 whole entry, looked up): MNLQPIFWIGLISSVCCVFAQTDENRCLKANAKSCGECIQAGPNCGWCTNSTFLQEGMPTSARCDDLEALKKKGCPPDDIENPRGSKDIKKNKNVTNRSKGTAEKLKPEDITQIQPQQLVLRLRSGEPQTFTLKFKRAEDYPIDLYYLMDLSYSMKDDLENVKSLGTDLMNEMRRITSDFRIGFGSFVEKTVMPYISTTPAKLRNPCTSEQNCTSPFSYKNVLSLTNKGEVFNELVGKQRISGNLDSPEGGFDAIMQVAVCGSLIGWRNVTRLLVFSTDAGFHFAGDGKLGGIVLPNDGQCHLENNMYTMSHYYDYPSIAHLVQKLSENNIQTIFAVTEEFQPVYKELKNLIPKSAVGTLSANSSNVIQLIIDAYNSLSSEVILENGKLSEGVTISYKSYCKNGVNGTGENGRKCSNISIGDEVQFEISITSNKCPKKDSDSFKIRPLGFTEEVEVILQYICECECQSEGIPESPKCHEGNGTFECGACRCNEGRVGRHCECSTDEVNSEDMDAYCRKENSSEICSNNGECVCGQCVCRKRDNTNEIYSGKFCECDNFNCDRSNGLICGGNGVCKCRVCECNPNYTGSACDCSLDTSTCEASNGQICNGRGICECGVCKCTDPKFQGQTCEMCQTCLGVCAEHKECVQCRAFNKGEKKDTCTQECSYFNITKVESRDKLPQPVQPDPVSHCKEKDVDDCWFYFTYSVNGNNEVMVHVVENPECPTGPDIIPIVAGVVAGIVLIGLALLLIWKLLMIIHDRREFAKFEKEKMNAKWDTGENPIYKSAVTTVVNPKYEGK
Integrin beta-1 (Homo sapiens) + Integrin alpha-4 (Homo sapiens), sequence (P13612 whole entry, looked up): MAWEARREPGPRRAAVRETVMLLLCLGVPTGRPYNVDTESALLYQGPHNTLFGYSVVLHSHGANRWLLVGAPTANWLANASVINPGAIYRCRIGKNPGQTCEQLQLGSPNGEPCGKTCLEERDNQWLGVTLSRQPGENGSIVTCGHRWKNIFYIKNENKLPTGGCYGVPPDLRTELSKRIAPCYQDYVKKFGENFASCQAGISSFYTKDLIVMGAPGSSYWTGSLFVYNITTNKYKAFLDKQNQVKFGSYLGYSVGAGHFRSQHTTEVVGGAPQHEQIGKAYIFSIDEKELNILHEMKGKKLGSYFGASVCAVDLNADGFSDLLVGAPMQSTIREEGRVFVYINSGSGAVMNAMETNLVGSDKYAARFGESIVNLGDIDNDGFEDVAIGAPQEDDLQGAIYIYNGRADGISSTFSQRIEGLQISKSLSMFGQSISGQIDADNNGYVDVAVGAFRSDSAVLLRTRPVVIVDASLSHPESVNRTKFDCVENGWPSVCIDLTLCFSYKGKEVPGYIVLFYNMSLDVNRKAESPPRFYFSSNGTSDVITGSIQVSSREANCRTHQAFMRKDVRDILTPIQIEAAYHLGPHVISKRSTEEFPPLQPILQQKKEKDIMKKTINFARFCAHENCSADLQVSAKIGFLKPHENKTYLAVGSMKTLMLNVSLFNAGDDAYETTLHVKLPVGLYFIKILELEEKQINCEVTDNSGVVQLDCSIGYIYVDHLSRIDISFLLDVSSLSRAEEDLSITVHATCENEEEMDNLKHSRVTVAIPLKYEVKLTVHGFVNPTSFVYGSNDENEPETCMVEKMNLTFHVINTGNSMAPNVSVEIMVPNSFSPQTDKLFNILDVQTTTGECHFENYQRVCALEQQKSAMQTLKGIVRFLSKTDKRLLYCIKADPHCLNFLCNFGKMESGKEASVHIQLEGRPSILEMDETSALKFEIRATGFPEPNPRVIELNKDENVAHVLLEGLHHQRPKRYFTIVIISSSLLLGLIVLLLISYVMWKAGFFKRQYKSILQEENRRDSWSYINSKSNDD

[8] = superoxide lowering in aged yeast cells, pilot screen, validation compound set (AID 2706;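 active = superoxide response below 65% of plate, a cut near 3 SD across the whole screen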;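 also: yeast exposed to compound for one week at 30 degrees C before staining; 100% = mean of all compound wells on the same plate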); conditions: S. cerevisiae aging, superoxide DHE fluorescence; at 10 µM; stronger effect = lower value
[9] = target: Beta-adrenergic receptor kinase 1 (Homo sapiens) (UniProt P25098); assay: GRK2 binders displacing RNA aptamer, biochemical, validation, human GRK2, bead flow cytometry (AID 488806;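 active = aptamer binding inhibition above 30%, about 3 SD of noise from non-fluorescent compounds; inactive = inhibition at or below 30%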); conditions: bead-bound GRK2, FAM-aptamer displacement, at 10 µM, stronger effect = higher value
Beta-adrenergic receptor kinase 1 (Homo sapiens), sequence (P25098 whole entry, looked up): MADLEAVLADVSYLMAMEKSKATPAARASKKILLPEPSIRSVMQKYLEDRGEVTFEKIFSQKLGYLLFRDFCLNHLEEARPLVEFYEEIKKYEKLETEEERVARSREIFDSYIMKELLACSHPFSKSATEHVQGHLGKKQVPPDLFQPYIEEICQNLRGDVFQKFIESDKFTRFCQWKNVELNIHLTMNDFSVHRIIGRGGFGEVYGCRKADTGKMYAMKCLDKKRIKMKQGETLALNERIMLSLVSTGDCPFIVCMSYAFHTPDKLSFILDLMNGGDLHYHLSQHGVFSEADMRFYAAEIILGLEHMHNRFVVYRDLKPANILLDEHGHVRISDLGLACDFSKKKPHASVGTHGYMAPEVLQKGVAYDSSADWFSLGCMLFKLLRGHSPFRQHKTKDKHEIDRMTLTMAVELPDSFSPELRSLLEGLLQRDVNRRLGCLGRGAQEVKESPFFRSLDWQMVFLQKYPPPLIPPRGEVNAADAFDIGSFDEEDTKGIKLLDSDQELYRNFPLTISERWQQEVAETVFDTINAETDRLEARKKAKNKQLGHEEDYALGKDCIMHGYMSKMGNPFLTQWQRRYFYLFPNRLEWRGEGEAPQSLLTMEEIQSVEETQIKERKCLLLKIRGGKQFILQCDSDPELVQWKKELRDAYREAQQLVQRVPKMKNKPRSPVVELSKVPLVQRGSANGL

[10] = target: Beta-2 adrenergic receptor (Homo sapiens) (UniProt P07550); assay: beta2AR agonists driving receptor internalization, pilot screen, cell-based, FAP fluorogen, flow cytometry, validation set (AID 504459;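 active = percent response above 42, roughly 3 SD of non-fluorescent test compounds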;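 also: agonist-driven loss of surface beta2AR via internalization measured by FAP dye flow cytometry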); conditions: Am2.2-beta2AR cells, FAP surface receptor flow cytometry; at 10 µM; stronger effect = higher value
Beta-2 adrenergic receptor (Homo sapiens), sequence (P07550 whole entry, looked up): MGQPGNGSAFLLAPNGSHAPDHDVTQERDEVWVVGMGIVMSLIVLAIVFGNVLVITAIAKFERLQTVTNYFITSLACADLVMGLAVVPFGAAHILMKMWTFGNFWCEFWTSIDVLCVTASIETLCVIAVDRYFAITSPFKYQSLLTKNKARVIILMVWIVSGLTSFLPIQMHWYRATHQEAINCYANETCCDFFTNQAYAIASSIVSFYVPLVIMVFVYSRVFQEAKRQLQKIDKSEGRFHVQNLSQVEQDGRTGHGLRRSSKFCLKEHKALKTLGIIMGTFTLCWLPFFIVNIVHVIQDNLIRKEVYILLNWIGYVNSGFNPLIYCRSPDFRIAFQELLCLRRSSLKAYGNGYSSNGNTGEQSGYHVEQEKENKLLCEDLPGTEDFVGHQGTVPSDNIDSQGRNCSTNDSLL

[11] = target: AP-2 complex subunit beta (Homo sapiens) (UniProt P63010); assay: inhibitors of arrestin peptide binding to AP2, pilot screen, biochemical, validation set, GST-AP2 beads, flow cytometry (AID 504541;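 active = inhibition above 54%, about 3 SD of non-fluorescent compounds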;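 also: AP2 carries R879A mutation and is captured from E. coli lysate; bead-bound FITC arrestin peptide fluorescence measuring arrestin peptide binding to AP2; 0% = DMSO wells and 100% = excess unlabeled arrestin peptide control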); conditions: FITC arrestin peptide, at 10 µM, stronger effect = higher value, AP2 beta2 appendage fragment, R879A mutant
AP-2 complex subunit beta (Homo sapiens), sequence (P63010 whole entry, looked up, the tested form may be a part, one chain of several): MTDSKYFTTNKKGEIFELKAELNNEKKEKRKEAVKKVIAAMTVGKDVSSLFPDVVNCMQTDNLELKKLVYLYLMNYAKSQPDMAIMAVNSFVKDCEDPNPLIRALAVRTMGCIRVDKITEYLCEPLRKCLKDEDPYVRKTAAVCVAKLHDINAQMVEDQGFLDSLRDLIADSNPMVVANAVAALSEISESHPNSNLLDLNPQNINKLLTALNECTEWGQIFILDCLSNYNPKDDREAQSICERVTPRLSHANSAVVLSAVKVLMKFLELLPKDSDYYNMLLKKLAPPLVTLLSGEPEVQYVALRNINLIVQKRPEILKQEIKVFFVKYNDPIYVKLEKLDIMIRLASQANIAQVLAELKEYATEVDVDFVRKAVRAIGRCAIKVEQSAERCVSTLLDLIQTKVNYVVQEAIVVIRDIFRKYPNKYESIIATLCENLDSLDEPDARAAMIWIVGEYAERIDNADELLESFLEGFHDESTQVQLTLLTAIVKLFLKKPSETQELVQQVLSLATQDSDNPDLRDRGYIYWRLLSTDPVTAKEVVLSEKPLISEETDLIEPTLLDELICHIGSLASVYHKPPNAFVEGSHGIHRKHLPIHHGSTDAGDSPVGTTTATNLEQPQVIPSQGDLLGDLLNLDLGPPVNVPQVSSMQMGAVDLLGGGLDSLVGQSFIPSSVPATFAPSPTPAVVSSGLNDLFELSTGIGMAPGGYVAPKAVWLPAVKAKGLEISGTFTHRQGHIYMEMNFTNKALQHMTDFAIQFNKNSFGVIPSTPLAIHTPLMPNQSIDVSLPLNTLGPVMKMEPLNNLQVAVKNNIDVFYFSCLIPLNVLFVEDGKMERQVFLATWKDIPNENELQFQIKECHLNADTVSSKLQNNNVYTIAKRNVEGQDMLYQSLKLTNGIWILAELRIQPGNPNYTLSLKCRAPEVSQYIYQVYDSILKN

[12] = yeast V-ATPase proton transport modulators, S. cerevisiae, pHLuorin, HTS validation (AID 504600; in the data active = response above about 15%;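 also: plate controls were DMSO for no effect and reference compound for full effect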); conditions: S. cerevisiae pHLuorin cytosolic pH, at 10 µM, stronger effect = higher value
[13] = test system: anti-desmoglein-3 scFv antibody binding to human DSG3; assay: inhibitors of anti-DSG3 scFv binding to DSG3, pilot screen, biochemical, validation compound set, bead-based, flow cytometry (AID 588368;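 active = binding below the plate cutoff, the plate median minus 3 SD, with a reading above zero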;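 also: signal is the median channel fluorescence of bead-bound GFP antibody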); conditions: Protein G beads, DSG3-Fc, scFv-GFP binding, at 10 µM, stronger effect = lower value
[14] = inhibitors of fungal efflux pumps CDR1, CDR2, MDR1, pilot screen, validation compound set, multiplex, phenotypic (AID 588506;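 active = efflux inhibition above 0.42, the validation set average plus 4 SD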;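 also: Nile Red retained in cells so higher fluorescence means more efflux inhibition; 0 = negative control wells and 1 = enniatin B 25 µM full block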); conditions: S. cerevisiae pump-expressing triplex, Nile Red efflux flow cytometry; at 10 µM; stronger effect = higher value; the pumps come from Candida albicans
[15] = target: ATP-binding cassette sub-family B member 6 (Homo sapiens) (UniProt Q9NP58); assay: ABCB6 transporter inhibitors, pilot screen, K562-ABCB6 cells, flow cytometry, validation set (AID 588550;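 active = inhibition above the screen-wide mean plus 3 SD, about 51%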;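 also: 0% = DMSO wells and 100% = benzethonium chloride 70 µM positive control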); conditions: K562-ABCB6 porphyrin accumulation, 1 h, at 10 µM, stronger effect = higher value
ATP-binding cassette sub-family B member 6 (Homo sapiens), sequence (Q9NP58 whole entry, looked up): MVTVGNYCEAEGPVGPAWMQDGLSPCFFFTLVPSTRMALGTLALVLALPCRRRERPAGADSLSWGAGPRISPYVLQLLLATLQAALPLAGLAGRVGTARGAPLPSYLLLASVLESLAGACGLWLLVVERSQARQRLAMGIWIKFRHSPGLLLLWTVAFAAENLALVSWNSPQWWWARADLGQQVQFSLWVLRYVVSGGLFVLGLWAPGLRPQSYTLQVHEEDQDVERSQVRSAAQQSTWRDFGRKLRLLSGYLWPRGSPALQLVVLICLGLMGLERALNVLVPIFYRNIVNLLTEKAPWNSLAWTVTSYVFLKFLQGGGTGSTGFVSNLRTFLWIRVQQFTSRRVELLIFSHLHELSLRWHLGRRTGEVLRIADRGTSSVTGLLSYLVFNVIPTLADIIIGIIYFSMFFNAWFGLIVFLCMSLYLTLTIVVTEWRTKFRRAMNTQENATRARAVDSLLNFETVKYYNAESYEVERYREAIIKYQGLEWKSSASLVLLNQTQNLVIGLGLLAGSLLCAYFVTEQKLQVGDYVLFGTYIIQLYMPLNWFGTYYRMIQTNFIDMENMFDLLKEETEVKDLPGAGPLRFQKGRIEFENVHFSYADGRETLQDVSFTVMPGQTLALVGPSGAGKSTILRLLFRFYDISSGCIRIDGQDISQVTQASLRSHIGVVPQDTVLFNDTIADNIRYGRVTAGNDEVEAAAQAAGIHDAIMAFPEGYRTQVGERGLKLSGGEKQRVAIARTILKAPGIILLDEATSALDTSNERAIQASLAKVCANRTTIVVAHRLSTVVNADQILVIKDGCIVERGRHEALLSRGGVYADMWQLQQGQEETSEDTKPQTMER

[16] = promoters of myeloid differentiation in arrested cells, primary screen, cell-based, GFP/MAC1 double positive, flow cytometry, validation set (AID 588685;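 active = differentiation response of at least 50%, scaled between solvent and reference control, from cells with both markers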;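 also: compound exposure lasts four days before antibody staining and flow analysis; 0% = DMSO wells and 100% = 5 µM fulvestrant positive control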); conditions: ER-HoxA9 marrow cells, stronger effect = higher value, normalized: vehicle 0, fulvestrant 100

c1ccc(-c2ccccn2)nc1
active: inhibition [15] 55%
54.1%: double positive events [6]
inactive: percent of DMSO control GFP [1] 103% | GFP response vs DMSO [2] 112% | percent response of DMSO control [3] 107% | GFP response vs DMSO [4] 101% | GFP response, % of DMSO [5] 102% | vesicle binding response [6] 157% | inhibition [7] 6.95% | superoxide response (% of plate) [8] 96.7% | aptamer binding inhibition [9] 8% | response [10] -1.6% | inhibition [11] -7.99% | response [12] -2.77% | binding (% of control) [13] 101% | efflux inhibition (fraction of control) [14] -0.08 | differentiation response [16] -4.57%

COc1ccc2c(c1)c(=O)oc1cc3occ(C(C)(C)C)c3cc12
active: response [12] 29.4%
inactive: percent of DMSO control GFP [1] 103% | GFP response vs DMSO [2] 105% | percent response of DMSO control [3] 103% | GFP response vs DMSO [4] 109% | GFP response, % of DMSO [5] 108% | vesicle binding response [6] 138% | inhibition [7] 9.95% | superoxide response (% of plate) [8] 92.5% | aptamer binding inhibition [9] 0% | response [10] -15.7% | inhibition [11] 42.4% | binding (% of control) [13] 93.8% | efflux inhibition (fraction of control) [14] 0.21 | inhibition [15] 0% | differentiation response [16] -14.8%
60%: double positive events [6]

O=C1NC(=O)C(c2ccccc2)(c2ccccc2)N1
inactive: percent of DMSO control GFP [1] 102% | GFP response vs DMSO [2] 107% | percent response of DMSO control [3] 93.9% | GFP response vs DMSO [4] 93.3% | GFP response, % of DMSO [5] 99.6% | vesicle binding response [6] 114% and 142% | inhibition [7] 20.4% and -2.11% | superoxide response (% of plate) [8] 102% and 98.5% | aptamer binding inhibition [9] -2% and 2% | response [10] 5.51% | inhibition [11] 1.12% and -5.85% | response [12] 8.2% and -0.2% | binding (% of control) [13] 97% and 99.3% | efflux inhibition (fraction of control) [14] -0.44 and 0.29 | inhibition [15] 11% and 12% | differentiation response [16] -0.18% and -8.27%
58.7% and 60.5%: double positive events [6]

Cc1[nH]c2ccccc2c1C(=O)C(=O)NCc1ccco1
62%: double positive events [6]
inactive: percent of DMSO control GFP [1] 103% | GFP response vs DMSO [2] 104% | percent response of DMSO control [3] 101% | GFP response vs DMSO [4] 112% | GFP response, % of DMSO [5] 113% | vesicle binding response [6] 151% | inhibition [7] -14.7% | superoxide response (% of plate) [8] 97.1% | aptamer binding inhibition [9] 8% | response [10] -22.4% | inhibition [11] 5.02% | response [12] -4.14% | binding (% of control) [13] 106% | efflux inhibition (fraction of control) [14] -0.04 | inhibition [15] 4% | differentiation response [16] -4%

O=C1CN(O)C=C2N=c3ccccc3=C2N1c1ccc([N+](=O)[O-])cc1
61.3%: double positive events [6]
inactive: percent of DMSO control GFP [1] 106% | GFP response vs DMSO [2] 108% | percent response of DMSO control [3] 107% | GFP response vs DMSO [4] 101% | GFP response, % of DMSO [5] 107% | vesicle binding response [6] 124% | inhibition [7] -17.2% | superoxide response (% of plate) [8] 106% | aptamer binding inhibition [9] 2% | response [10] -10.9% | inhibition [11] -5.08% | response [12] 1% | binding (% of control) [13] 100% | efflux inhibition (fraction of control) [14] -0.13 | inhibition [15] 19% | differentiation response [16] -3.11%

Cc1ccc2c(c1)C1CN(C)CCC1N2S(=O)(=O)c1ccc(Oc2ccc([N+](=O)[O-])cc2)cc1 (stereo not drawn)
56.7%: double positive events [6]
inactive: percent of DMSO control GFP [1] 104% | GFP response vs DMSO [2] 103% | percent response of DMSO control [3] 106% | GFP response vs DMSO [4] 91.5% | GFP response, % of DMSO [5] 97% | vesicle binding response [6] 153% | inhibition [7] 2.93% | superoxide response (% of plate) [8] 97.8% | aptamer binding inhibition [9] -7% | response [10] 25.2% | inhibition [11] -1.46% | response [12] 10.4% | binding (% of control) [13] 105% | efflux inhibition (fraction of control) [14] 0.085 | inhibition [15] -4% | differentiation response [16] -14.8%

C[C@H](NC(=O)C1(c2ccccc2)CCN(C(=O)[C@H]2CSCN2C(=O)OC(C)(C)C)CC1)C(=O)O
inactive: percent of DMSO control GFP [1] 105% | GFP response vs DMSO [2] 103% | percent response of DMSO control [3] 99.6% | GFP response vs DMSO [4] 110% | GFP response, % of DMSO [5] 117% | vesicle binding response [6] 161% | inhibition [7] 17.6% | superoxide response (% of plate) [8] 95.1% | aptamer binding inhibition [9] 6% | response [10] -18.9% | inhibition [11] -3.02% | response [12] -2.91% | binding (% of control) [13] 103% | efflux inhibition (fraction of control) [14] -0.09 | inhibition [15] 1% | differentiation response [16] -1.05%
62%: double positive events [6]

COc1ccc2[nH]c3c(c2c1)CCNC3C1CC=C(C)CC1 (stereo not drawn)
69%: double positive events [6]
inactive: percent of DMSO control GFP [1] 95.9% | GFP response vs DMSO [2] 128% | percent response of DMSO control [3] 104% | GFP response vs DMSO [4] 79.8% | GFP response, % of DMSO [5] 101% | vesicle binding response [6] 519% | inhibition [7] 7.43% | superoxide response (% of plate) [8] 111% | aptamer binding inhibition [9] -1% | response [10] 13.6% | inhibition [11] 2.43% | response [12] -0.18% | binding (% of control) [13] 113% | efflux inhibition (fraction of control) [14] 0.12 | inhibition [15] -1% | differentiation response [16] 0.82%

COc1cc(OC)cc(C(C)=O)c1
68.7%: double positive events [6]
inactive: percent of DMSO control GFP [1] 96% | GFP response vs DMSO [2] 91.8% | percent response of DMSO control [3] 95.1% | GFP response vs DMSO [4] 99.5% | GFP response, % of DMSO [5] 104% | vesicle binding response [6] 149% | inhibition [7] 14.2% | superoxide response (% of plate) [8] 94.5% | aptamer binding inhibition [9] 9% | response [10] -14.6% | inhibition [11] -2.85% | response [12] -2.23% | binding (% of control) [13] 81.3% | efflux inhibition (fraction of control) [14] 0 | inhibition [15] 5% | differentiation response [16] -6.96%
